Bioassay records (PubChem BioAssay)
Shown are actives, neighbours in structure and some others; about 1.4% of the full set was active somewhere.
EP2 modulator: EP2 receptor modulators, cAMP readout, primary screen, cell-based, HTRF cAMP, PGE2 stimulation; Prostaglandin E2 receptor EP2 subtype (Homo sapiens), P43116; EP2-expressing cells, cAMP HTRF FRET, PGE2 co-stimulation; induction, % at 25 µM; actives 0.83% (n = 260,000); AID 940, 2007;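 active means compounds whose cAMP rise, as percent of the full-agonist control response, exceeds 60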;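 further: rat C6 glioma line stably carrying human EP2 under a CMV promoter; the protocol text gives 20 µM as final concentration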
Pf gametocyte: late stage P. falciparum gametocyte viability inhibitors, primary screen, ATP luminescence, HTS | P. falciparum stage V gametocytes, 24 h | inhibition, % at 10.9 µM | actives 0.065% (n = 150,000) | AID 743093, 2013;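 active means inhibition above the mean plus 3 SD of compounds within the control limits, set per campaign, cut at about 38% in these data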
PGE2 EP2 inh: human EP2 receptor antagonists, primary screen, TR-FRET cAMP, C6 glioma cells. C6 glioma cells expressing human EP2; cells stimulated with saturating PGE2. AID 1422, 2008. inhibition, % at 25 µM. Prostaglandin E2 receptor EP2 subtype (Homo sapiens), P43116. actives 0.52% (n = 260,000);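 active means percent inhibition above 40 after rounding to a whole number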;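 further: rat C6 glioma host cells with rolipram phosphodiesterase inhibitor present; the protocol text gives 20 µM as final concentration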
HSV replic up: enhancers of HSV replication in host cells, fold increase, host cell viability; HSV replication augmentation in cells; maximum fold increase; actives 0.005% (n = 220,000); AID 1956, 2009; in the data active means maximum fold increase above about 1.5; inconclusive means no clear call, values can overlap the other calls; tested in PC3 cells
Furin inh: human furin inhibitors, primary screen, biochemical, fluorescence intensity | P09958 | inhibition, % at 20 µM or 30 µM | actives 0.061% (n = 220,000) | purified furin, fluorogenic substrate cleavage; in the data active means inhibition above about 25%
Target sequence (P09958 108-714 limits assumed): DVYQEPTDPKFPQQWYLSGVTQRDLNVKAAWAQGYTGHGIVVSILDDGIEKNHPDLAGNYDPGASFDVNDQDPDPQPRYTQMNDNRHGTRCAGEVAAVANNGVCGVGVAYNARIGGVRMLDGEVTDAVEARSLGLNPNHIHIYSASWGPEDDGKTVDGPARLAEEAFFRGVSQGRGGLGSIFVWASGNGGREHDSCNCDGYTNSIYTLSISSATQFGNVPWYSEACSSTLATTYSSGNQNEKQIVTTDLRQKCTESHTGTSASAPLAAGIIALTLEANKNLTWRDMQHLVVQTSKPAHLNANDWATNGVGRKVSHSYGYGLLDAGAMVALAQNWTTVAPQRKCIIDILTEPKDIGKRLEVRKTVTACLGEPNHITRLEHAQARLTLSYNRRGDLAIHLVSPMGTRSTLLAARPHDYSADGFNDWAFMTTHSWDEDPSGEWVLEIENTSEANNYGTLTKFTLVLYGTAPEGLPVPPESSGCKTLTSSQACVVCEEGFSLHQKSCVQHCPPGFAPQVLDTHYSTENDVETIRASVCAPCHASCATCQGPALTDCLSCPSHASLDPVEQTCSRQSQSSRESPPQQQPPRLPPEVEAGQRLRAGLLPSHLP
Hits are given with their value; ! = not confirmed by another sample.

`COc1ccccc1NC(=O)COC(=O)c1ccc(S(=O)(=O)NCc2ccco2)cc1` gave EP2 modulator inactive, Pf gametocyte inactive, PGE2 EP2 inh inactive, HSV replic up inactive and Furin inh inactive.
Cc1cc(C)c2cc(CN(Cc3cccs3)Cc3nnnn3CCc3ccccc3)c(=O)[nH]c2c1 was read as EP2 modulator 63 and PGE2 EP2 inh inactive.
For CC(=O)c1ccc(Oc2cc(C)nc(NCc3ccccc3)n2)cc1 the results were EP2 modulator inactive, Pf gametocyte inactive, PGE2 EP2 inh inactive, HSV replic up inactive and Furin inh inactive.
For Cc1cc(OC2CCCCC2)nc(NCc2ccccc2)n1 the results were EP2 modulator 66, Pf gametocyte inactive, PGE2 EP2 inh inactive, HSV replic up inactive and Furin inh inactive.
`O=C(O)CCC(=O)c1ccc2ccc3cccc4ccc1c2c34` gave EP2 modulator inactive, PGE2 EP2 inh 53!, HSV replic up inactive and Furin inh inactive.
Screening CNc1nc2ccccc2n1/N=C/c1cccc(OC)c1OC returned EP2 modulator inactive, PGE2 EP2 inh inactive, HSV replic up inactive and Furin inh inactive.
`CCN(c1cccc2ccccc12)S(=O)(=O)c1ccc(Cl)nc1` gave EP2 modulator 65, Pf gametocyte inactive, PGE2 EP2 inh inactive, HSV replic up inactive and Furin inh inactive.
`C/C=C/C(=O)N1c2ccccc2C(C)=CC1(C)C` gave EP2 modulator 61!, Pf gametocyte inactive, PGE2 EP2 inh inactive, HSV replic up inactive and Furin inh inactive.
For CCOC(=O)/C(=N\Nc1ccc(Cl)cc1)c1csc(Nc2ccccc2)n1 the results were EP2 modulator inactive, PGE2 EP2 inh 44, HSV replic up inactive and Furin inh inactive.
`CCOC(=O)c1c(NC(=O)COC(=O)Cn2cnc3ccccc32)sc(C)c1C` gave EP2 modulator inactive, PGE2 EP2 inh inactive, HSV replic up inactive and Furin inh inactive.
CC(C)=Cc1oc2ccc([N+](=O)[O-])cc2c1N1CCOCC1 was read as EP2 modulator 64, Pf gametocyte inactive, PGE2 EP2 inh inactive, HSV replic up inactive and Furin inh inactive.
`CCOC(=O)C1=C(C)NC(=O)N[C@@H]1c1coc2cc(C)cc(C)c2c1=O` gave EP2 modulator inactive and PGE2 EP2 inh 53.
Cc1ccc(C)n1-c1sc2c(c1C#N)CCC(C)C2 (centres undefined) was read as EP2 modulator inactive, Pf gametocyte 38 and Furin inh inactive.
N#CC1=C(N)SC(N)=C(C#N)C1c1ccc(C(F)(F)F)cc1 was read as EP2 modulator inactive, PGE2 EP2 inh 49, HSV replic up inconclusive and Furin inh inactive.
COC(=O)C1=COC(C)C2CN3CCc4c([nH]c5ccccc45)C3CC12 (centres undefined) was read as EP2 modulator inactive, PGE2 EP2 inh inactive, HSV replic up inconclusive and Furin inh inactive.
COC(=O)[C@H]1[C@@H]2C[C@H]3c4[nH]c5ccccc5c4CCN3C[C@H]2CC[C@@H]1OS(=O)(=O)O was read as EP2 modulator inactive and PGE2 EP2 inh 48.
Screening Cc1cccc(Cl)c1NC[C@H](O)CN1CCN(C)CC1 returned EP2 modulator inactive and PGE2 EP2 inh 47.
Screening CC(C)COC(=O)c1cccc2c1-c1ccccc1/C2=N\O returned EP2 modulator 63 and Furin inh inactive.
Screening Cc1cccc(CS(=O)(=O)c2nnc([C@H](Cc3ccccc3)NC(=O)OC(C)(C)C)o2)c1 returned EP2 modulator inactive, PGE2 EP2 inh inactive, HSV replic up inactive and Furin inh inactive.
Cc1c(N=C/C=C2\N(C)c3ccccc3C2(C)C)c(=O)n(-c2ccccc2)n1C was read as EP2 modulator inactive, Pf gametocyte inactive, PGE2 EP2 inh inactive, HSV replic up inactive and Furin inh inactive.
For O=C(c1ccc(COc2ccccc2Br)o1)N1N=C(C(F)F)CC1(O)C(F)F (centres undefined) the results were EP2 modulator inactive, Pf gametocyte 49, PGE2 EP2 inh inactive, HSV replic up inactive and Furin inh inactive.
`Cc1nc(CC(=O)c2ccc(O)cc2O)cs1` gave EP2 modulator inactive, Pf gametocyte inactive, PGE2 EP2 inh inactive, HSV replic up inactive and Furin inh inactive.
COc1cc(NS(=O)(=O)c2ccc(NC(=S)NC(=O)c3ccc(F)cc3)cc2)nc(OC)n1 was read as EP2 modulator inactive and PGE2 EP2 inh 59.
`Cc1ccc(C(=O)O)cc1NC(=S)NC(=O)c1ccc([N+](=O)[O-])cc1Cl` gave EP2 modulator inactive, Pf gametocyte inactive, PGE2 EP2 inh inactive, HSV replic up inactive and Furin inh inactive.
Screening O=C(O)CSc1nc2ccccc2s1 returned EP2 modulator inactive, Pf gametocyte inactive, PGE2 EP2 inh inactive, HSV replic up inactive and Furin inh inactive.
Screening CCOC(=O)C(Cc1cc(C(C)=O)ccc1OCC)C(=O)OCC returned EP2 modulator inactive, Pf gametocyte inactive, PGE2 EP2 inh inactive, HSV replic up inactive and Furin inh inactive.
O=C1CCN(C(=O)c2cccs2)c2ccccc21 was read as EP2 modulator inactive, Pf gametocyte inactive, PGE2 EP2 inh inactive, HSV replic up inactive and Furin inh inactive.
O=C(Nc1nc2ccsc2c(=O)s1)c1ccc(Cl)cc1 was read as EP2 modulator inactive, Pf gametocyte inactive, PGE2 EP2 inh 43, HSV replic up inactive and Furin inh inactive.
`CCC1CCC/C1=N\NC(=O)c1ccccc1C` (centres undefined) gave Pf gametocyte inactive.
For N#Cc1c(N)n(-c2ccc(O)cc2)c2nc3ccccc3nc12 the results were EP2 modulator inactive, Pf gametocyte 38, PGE2 EP2 inh inactive, HSV replic up inactive and Furin inh inactive.
Screening N/C(=N/O)c1cn([C@H]2O[C@@H](CO)[C@H](O)[C@H]2O)c2ncnc(NO)c12 returned EP2 modulator inactive and PGE2 EP2 inh 47.
`CCN1CC(CN(C)Cc2nc(-c3ccc(C(F)(F)F)cc3)oc2C)CC1=O` (centres undefined) gave EP2 modulator inactive, Pf gametocyte inactive, PGE2 EP2 inh inactive, HSV replic up inactive and Furin inh inactive.
For COC(=O)Cc1csc(Nc2ccccc2Cl)n1 the results were EP2 modulator inactive, Pf gametocyte inactive, PGE2 EP2 inh inactive, HSV replic up inactive and Furin inh inactive.
`Nc1ccccc1-c1n[nH]c(=S)s1` gave EP2 modulator inactive, PGE2 EP2 inh 67, HSV replic up inactive and Furin inh inactive.
For CC(C)n1c(N2CCN(C(=O)NCc3ccccc3)CC2)nc2ccccc21 the results were EP2 modulator inactive, Pf gametocyte inactive, PGE2 EP2 inh inactive, HSV replic up inactive and Furin inh inactive.
`COc1ccc(C(=O)CCC(C)(C)[N+](=O)[O-])cc1` gave EP2 modulator inactive, Pf gametocyte inactive, PGE2 EP2 inh inactive, HSV replic up inactive and Furin inh inactive.
`O=[N+]([O-])c1cc2c(cc1/C=N/n1c(-c3ccccn3)n[nH]c1=S)OCO2` gave EP2 modulator inactive, Pf gametocyte inactive, PGE2 EP2 inh inactive, HSV replic up inactive and Furin inh inactive.
Screening CCOC(=O)C1=C(C)NC(=O)NC1c1ccoc1 (centres undefined) returned EP2 modulator inactive, Pf gametocyte inactive, PGE2 EP2 inh inactive, HSV replic up inactive and Furin inh inactive.
